# Measured values published in the supplement of paper PMC12350171.
# Structures can show the parent of a compound that is named as a salt. Unmarked numbers belong to inactive results.
# Legend:
# Conditions in all cases: 20 µM
# [1] = tested on: Haemophilus parainfluenzae; assay: growth AUC normalised to DMSO control (fraction of control); higher = less growth inhibition, active = hit call of the paper
# In short: (§1)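 Hemin and NAD were added to the medium for Haemophilus parainfluenzae. All pathogens, after two anaerobic passages, were inoculated at a starting OD578 of 0.01 into pre-reduced mGAM plates with 20 μM compound and 1% DMSO under breathable seals, and OD578 was read hourly for 24 h in three biological replicates. AUC of each growth curve was obtained with the trapezoidal rule up to the exponential-to-stationary transition and normalised to DMSO controls from the same plate.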
# [2] = tested on: Salmonella enterica typhimurium; assay: as above
# In short: as §1
# Shigella flexneri = assay: as above
# In short: as §1
# Vibrio cholerae = assay: as above
# In short: as §1
# [3] = tested on: Yersinia pseudotuberculosis; assay: as above
# In short: as §1
# P. vulgatus RND KO = assay: growth AUC normalised to DMSO control (median) (fraction of control); higher = less growth inhibition, active = hit call of the paper
# In short: (§2)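 In 96-well plates of mGAM seeded at OD578 0.01, strains that had been passaged twice overnight without oxygen were exposed to approved-drug library compounds at 20 μM with 1% DMSO. Hourly OD578 readings were taken for 24 h in an anaerobic incubator. The trapezoidal-rule area under the curve, with curves truncated at entry into stationary phase, was expressed relative to same-plate vehicle wells as the median of three biological replicates.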
# P. vulgatus WT = assay: as above
# In short: as §2
# [4] = tested on: S. enterica typhimurium WT; assay: as above
# In short: as §2
# [5] = tested on: S. enterica typhimurium tolC KO; assay: as above
# In short: as §2
# 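For growth AUC normalised to DMSO control (median) in this document: active when median AUC fell below 0.1.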
Structure (SMILES),growth AUC normalised to DMSO control [1],growth AUC normalised to DMSO control [2],growth AUC normalised to DMSO control (Shigella flexneri),growth AUC normalised to DMSO control (Vibrio cholerae),growth AUC normalised to DMSO control [3],growth AUC normalised to DMSO control (P. vulgatus RND KO),growth AUC normalised to DMSO control (P. vulgatus WT),growth AUC normalised to DMSO control [4],growth AUC normalised to DMSO control [5]
"CC(=O)OCC1=C(C(=O)O)N2C(=O)[C@@H](N)[C@H]2SC1 [Cephalosporanic acid, 7-amino]",0.942,0.999,0.987,0.968,0.99,0.0227 (active),0.0158 (active),1,0.983
CO[C@]12C[C@@H](COC(=O)c3cncc(Br)c3)CN(C)[C@@H]1Cc1cn(C)c3cccc2c13 [Nicergoline],1.03,1.01,1,0.996,1,0.933,0.948,1,0.942
COc1cc2c(c(OC)c1OC)-c1ccc(OC)c(=O)cc1[C@@H](NC(C)=O)CC2 [Colchicine],0.981,0.988,0.964,0.98,0.977,0.988,0.986,1,1.01
CCC1(C)CC(=O)NC(=O)C1 [Bemegride],1.02,1.02,1.01,1.05,1.01,1.03,1.08,1.02,1.01
C[N+]1(C)[C@@H]2CC[C@H]1C[C@@H](OC(=O)C(CO)c1ccccc1)C2 (stereo partly drawn) [Methylatropine nitrate],1.05,1.01,1.03,1.02,1,1.02,1.04,0.999,1.02
C[C@]12CC[C@H](O)C[C@H]1CC[C@@H]1[C@@H]2CC[C@]2(C)[C@@H](C3=CC(=O)OC3)CC[C@]12O [Digitoxigenin],1,1,0.981,0.973,0.995,0.989,0.968,0.995,1
CC(C)N(CCC(C(N)=O)(c1ccccc1)c1ccccn1)C(C)C (stereo not drawn) [Disopyramide],0.997,0.993,0.988,0.983,0.996,1,0.998,1,0.983
CNC(=O)Oc1ccc2c(c1)[C@]1(C)CCN(C)[C@@H]1N2C [Eserine hemisulfate salt],0.975,1.01,1.02,1.06,0.97,1.07,1.06,0.999,0.993
CC(C)(C)NCC(O)c1ccccc1Cl (stereo not drawn) [Tulobuterol hydrochloride],1,1,1.01,1.03,0.893,0.991,1.01,0.99,1.01
CN(C)[C@@H]1C(=O)C(C(N)=O)=C(O)[C@@]2(O)C(=O)C3=C(O)c4c(O)cccc4[C@@](C)(O)[C@H]3C[C@@H]12 [Tetracycline hydrochloride],0.0479 (active),0.00376 (active),0.0389 (active),0.0365 (active),0.0501 (active),0.0124 (active),0.013 (active),0.0084 (active),0.00234 (active)
CC(=O)O[C@H]1C[C@@H]2CC[C@@H]3[C@H](CC[C@@]4(C)[C@H]3C[C@H]([N+]3(C)CCCCC3)[C@@H]4OC(C)=O)[C@@]2(C)C[C@@H]1[N+]1(C)CCCCC1 [Pancuronium bromide],1.04,1.01,1.05,1.04,1,1.01,1.04,1.03,1.01
C#C[C@]1(O)CC[C@H]2[C@@H]3CCC4=CC(=O)CC[C@]4(C)[C@H]3CC[C@@]21C [Ethisterone],1.02,1.01,1.02,1.02,1,1.05,1.04,1.02,0.998
